# FLuc counter = qHTS profiling assay for firefly luciferase inhibitor/activator using purifed enzyme and Km concentrations of substrates (counterscreen for miR-21 project); Luciferin 4-monooxygenase (Photinus pyralis), P08659; purified FLuc, Km substrates, luminescence inhibition; Potency, µM (highest dose often 57.5 µM), actives largely listed as inhibitors; actives 6.9% (n = 360,000); note: nearly all actives have a fitted effect of over 55% in size
# Target sequence (P08659 whole entry, looked up): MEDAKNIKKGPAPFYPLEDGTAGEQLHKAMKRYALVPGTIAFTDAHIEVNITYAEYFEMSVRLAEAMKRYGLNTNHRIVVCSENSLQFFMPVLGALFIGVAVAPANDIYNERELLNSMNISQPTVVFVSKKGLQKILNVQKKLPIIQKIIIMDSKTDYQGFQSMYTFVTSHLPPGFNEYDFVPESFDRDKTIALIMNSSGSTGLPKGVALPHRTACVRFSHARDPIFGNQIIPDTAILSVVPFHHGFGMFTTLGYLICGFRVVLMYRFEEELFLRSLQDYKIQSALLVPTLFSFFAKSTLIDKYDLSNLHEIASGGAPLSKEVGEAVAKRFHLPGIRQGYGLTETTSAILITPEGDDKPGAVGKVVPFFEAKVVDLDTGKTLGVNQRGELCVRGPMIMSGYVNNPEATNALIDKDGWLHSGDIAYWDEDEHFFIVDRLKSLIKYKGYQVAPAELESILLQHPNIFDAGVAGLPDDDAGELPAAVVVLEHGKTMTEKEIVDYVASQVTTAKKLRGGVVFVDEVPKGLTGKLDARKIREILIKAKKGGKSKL
#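 Biochemical qHTS of compounds, final roughly 60 µM downward over six points, against 10 nM purified firefly luciferase using Km concentrations of substrates (10 uM D-luciferin, 10 uM ATP) in Tris acetate pH 7.5 buffer; luminescence output.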
# Rab9 prom act = qHTS Assay for Rab9 Promoter Activators | Potency, µM (doses to about 9.22 µM), actives largely listed as activators | Huh7 Rab9 promoter-luciferase reporter, luminescence, 24 h | actives 2.8% (n = 320,000); note: nearly all actives have a fitted effect of over 60% in size
#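 Luciferase signal after 10 min detection reagent at ambient indicates Rab9 promoter upregulation; stably transfected Huh7 cells were treated 24 h with compound in DMSO at 37 °C, 5% CO2.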
# ELG1 genotoxic = qHTS screen for small molecules that induce genotoxicity in human embryonic kidney (HEK293T) cells expressing luciferase-tagged ELG1. HEK293T ELG1-luciferase reporter, luminescence, 16 h. AID 504466, 2011. actives 1.3% (n = 330,000). Potency, µM (series often up to 46 µM), actives largely listed as activators; note: nearly all actives have a fitted effect of over 60% in size
#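 ELG1-luciferase HEK293T cells, 2,000/well; compound pinned in; 16 hr, 37 °C, 5% CO2; ONE-Glo, 30 min RT; luminescence on CCD imager.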
# SMN2 splice up = qHTS Assay for Enhancers of SMN2 Splice Variant Expression. Potency, µM (highest dose often 46.1 µM), actives largely listed as activators. HEK293 SMN2-luciferase splicing reporter, luminescence, 30-36 h. actives 2.8% (n = 210,000); note: nearly all actives have a fitted effect of over 55% in size
#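 qHTS luciferase splicing reporter: luminescence rises when SMN2 exon 7 is included in transfected HEK293 cells. Compound exposure lasted 30-36 h at 37C, with 4.5 mM final sodium butyrate as control, followed by a ONE-Glo read.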
# NPC1 promoter act = qHTS Assay for NPC1 Promoter Activators; Huh7 NPC1 promoter luciferase reporter, 24 h; actives 2.4% (n = 320,000); AID 485313, 2010; Potency, µM (series often up to 9.22 µM), usual class: activators; note: nearly all actives have a fitted effect of over 60% in size
#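 Huh7 cells stably carrying NPC1 promoter–luciferase, plated in Opti-MEM with 10% FBS for 2 h, were exposed to compound in DMSO for 24 h at 37 °C; luciferase reagent was added for 10 min and luminescence read.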
# Numbers stand for hits; - = inactive; ? = inconclusive; . = no result shown; [ ] = remark or other dose. The list is not random: actives were taken first. Their share in the collection is about 7.4%. Calls come from the whole dose curve; as a rule, active = well fitted curve in the direction sought with a large enough effect; inconclusive = small, poorly fitted or top-dose-only effect, or another doubt; inactive = no such curve, though single readings can be large; an effect the other way counts as inactive or inconclusive.
SMILES,FLuc counter,Rab9 prom act,ELG1 genotoxic,SMN2 splice up,NPC1 promoter act
CCCCC/C=C\C\C=C/C=C/C=C/[C@@H](SC[C@H](NC(=O)CC[C@H](N)C(=O)O)C(=O)NCC(=O)O)[C@@H](O)CCCC(=O)O,.,.,.,-,.
O=C(COC(=O)COc1ccccc1)NCCc1ccccc1,-,-,-,.,-
COc1ccccc1-c1nnc(SCC(=O)c2ccc(F)cc2)n1-c1ccccc1,-,.,.,-,.
CCOc1ccc(-n2nc3ccc(N)cc3n2)cc1,0.757µM,-,?,.,?
CCOC(=O)c1cc2c(nc1NC(=S)NCc1ccccc1)CCCC2,?,?,?,11µM,?
COc1ccc(C(=O)N2CCC3(CCN(C)CC3)CC2)cc1,.,.,.,-,.
O=C(CCSCc1cnn(-c2ccccc2)c1-n1cccc1)NCc1ccc(Cl)cc1,-,.,.,.,.
Nc1ccc2nn(-c3ccc(F)cc3)nc2c1,4.3µM,1.4µM,3.3µM,.,0.89µM
CS(=O)(=O)c1ccc2nc(NC(=O)C3COc4ccccc4O3)sc2c1 (stereo not drawn),10.7µM,-,-,.,-
CCOc1ccc(CCNC(=O)c2cc3c(=O)n(C)c4ccccc4c3n2C)cc1OCC,-,.,.,-,.
COC(=O)c1ccc(N2CCOCC2)c(F)c1,?,-,?,-,-
COCc1c(Br)c(C)nc2sc3c(=O)n(-c4cccc(Br)c4)nnc3c12,-,.,.,-,.
O=S(=O)(c1ccc(S(=O)(=O)N2CCCC2)cc1)N1CCCCC1,-,-,-,.,-
Cc1nn(-c2ccccc2)c(C)c1/C=N/n1c(-c2ccc(Cl)cc2)n[nH]c1=S,-,-,-,-,-
CC(C)(C)c1ccc(C(=O)Nc2ccc(F)cc2)s1,1.2µM,0.631µM,2.91µM,.,0.708µM
CCN1CCN(c2csc3ccc(C)cc3c2=O)CC1,12µM,.,.,.,.
COC(CNC(=O)c1cccc2c1C(=O)N(Cc1cccnc1)C2)OC,-,-,-,-,-
CCOc1nc(-c2ccccc2)ccc1-c1noc(-c2ccco2)n1,-,-,-,-,-
COc1ccccc1OCCCCOc1ccccc1F,13µM,-,-,-,-
Cn1c(C(C#N)C(=O)c2ccco2)nc2ccccc21 (stereo not drawn),16.9µM,-,-,-,-
CCOc1ccc(-c2nnc(SCc3nnc(-c4ccccc4)o3)n2-c2ccccc2F)cc1,27µM,-,-,-,-
C/C(=N/NC(=O)c1ccc(C)s1)c1cccc(NC(=O)c2ccoc2C)c1,17µM,-,-,.,-
O=C(Nc1cccc(NC(=O)c2ccc(-c3cccc(Br)c3)o2)c1)c1ccco1,?,-,-,-,-
O=C(COc1ccccc1[N+](=O)[O-])Nc1ccc2c(c1)OCO2,4.78µM,2.24µM,9.2µM,12.6µM,2.51µM
O=C(O)[C@@H]1CN[C@@H](C(=O)O)C1,.,.,.,-,.
SMILES,FLuc counter,Rab9 prom act,ELG1 genotoxic,SMN2 splice up,NPC1 promoter act
Cc1ccc(/C=C/C(=O)Nc2ccc(S(=O)(=O)Nc3ncccn3)cc2)cc1,9.5µM,-,-,-,-
Cc1cc(NC(=O)c2ccoc2C)ccc1Br,7.6µM,?,?,.,?
O=C(c1ccc(Br)o1)N1CCc2ccccc21,4.8µM,2.5µM,?,.,2.2µM
COc1ccc(NC(=O)c2oc3ccccc3c2NC(=O)Cc2coc3c(C)c(C)ccc23)cc1,-,.,.,-,.
O=C1/C(=C/c2cccnc2)SC(=S)N1CCc1ccccc1,11µM,-,?,.,-
CCS(=O)(=O)c1cccc(C(=O)N2CCN(c3nc4c(C)ccc(Cl)c4s3)CC2)c1,-,.,.,.,.
COC(=O)c1ccccc1-c1ccc(C=O)o1,-,-,-,.,-
CSCc1nc2scc(-c3ccccc3)c2c(=O)[nH]1,-,-,-,-,-
COc1ccc(CNC(=O)CN(c2cc(C(F)(F)F)ccc2Cl)S(C)(=O)=O)cc1,?,.,.,-,.
CC(=O)Nc1cccc(NC(=O)c2oc3ccccc3c2C)c1,6µM,3.5µM,?,11µM,3.2µM
COc1nc(-c2ccc(C)cc2)ccc1-c1noc(-c2ccco2)n1,19µM,?,?,-,?
Cc1c(C(=O)Nc2ccccc2Br)oc2ccc(S(=O)(=O)N3CCCCCC3)cc12,-,.,.,.,.
CC(CCC(=O)O)C1CCC2C3CC[C@@H]4CCCC[C@@]4(C)C3CC[C@@]12C (stereo partly drawn),.,.,.,-,.
Cc1ccc(-n2sc3ccccc3c2=O)cc1S(=O)(=O)N1CCCCC1,19µM,-,-,-,-
Cc1nn(CC(=O)NCc2ccccc2Br)c(=O)c2cc3occc3n12,-,.,.,-,.
O=C(Nc1ccc2c(c1)CCC2)c1cnc(Cl)c(Cl)c1,3µM,-,?,?,-
Clc1ccc(-c2noc(CN3CCN(c4ccccc4)CC3)n2)cc1,-,-,-,-,-
Cc1cc(=O)[nH]c(N=N/C(=N/Nc2ccccc2C)c2ccccc2)n1,-,-,-,-,-
O=[N+]([O-])c1ccc(/C=N/N2CCCCC2)cc1,9.53µM,-[1.84 µM],?,.,2.51µM
Cc1c(Br)c(C(=O)N2CCc3ccccc32)nn1C,21µM,?,?,?,-
COc1ccc(C(CC(=O)c2ccccc2)S(=O)(=O)c2ccc(C)cc2)cc1 (stereo not drawn),0.757µM,3.98µM,?,?,2.24µM
CNC(=O)c1sc(-c2ccc(Cl)cc2)nc1C,15µM,.,.,?,.
O=c1[nH]c(N/N=C/c2ccccc2)nc2ccccc12,6.01µM,2.24µM,2.31µM,14.1µM,3.16µM
Cc1ccc(NC(=O)Nc2c[nH]c(=O)[nH]c2=O)c(Cl)c1,-,.,.,.,.
COc1ccccc1C(=O)Nc1ccc(N2CCCCC2)cc1,2.69µM,3.98µM,2.91µM,17.8µM,?
SMILES,FLuc counter,Rab9 prom act,ELG1 genotoxic,SMN2 splice up,NPC1 promoter act
CN1CCc2ccccc2[C@@H]1Cc1ccccc1NC(=O)c1sc2ccccc2c1Cl,.,.,.,-[9.22 µM],.
CCc1ccc(CNC(=O)CN2C(=O)c3cccnc3Oc3ccc(Cl)cc32)cc1,-,.,.,.,.
COc1ccc2nc(NC(=O)C3COc4ccccc4O3)sc2c1 (stereo not drawn),3.01µM,3.16µM,?,12.6µM,1.58µM
CN1C(=O)/C(=C\c2cc(N=Nc3ccccc3)ccc2O)SC1=S,?,-,-,-,-
Cc1nc2nc(NC(=O)c3ccc(Cl)cc3)[nH]n2c(=O)c1Cc1ccccc1,?,.,.,-,.
C#CCNC(=O)C1=C[C@H](C2CCCCC2)C[C@H](OCc2ccc(CO)cc2)O1,-,-,-,.,-

# Screening results as filed in PubChem BioAssay.
